GPR151 activ – activates the human receptor GPR151; Q8TDV0; PathHunter beta-arrestin GPR151 cells, luminescence; activation, % at 11.2 µM; 650,000 tested, 1% active; AID 1508602; in the data active = activation above about 4.9%;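 note: 0% = median of compound wells and 100% = cells with positive control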
TEAD-YAP block – TEAD-YAP interaction inhibition; inhibition, % at 9.12 µM; HEK-TIYL cells, TEAD-Gal4/YAP UAS-luciferase luminescence; 640,000 tested, 1.4% active; in the data active = inhibition above about 32%;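 note: 0% = median of test compound wells and 100% = reference inhibitor wells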
MITF primary – blocks human microphthalmia-associated transcription factor | inhibition, % at 2.6 µM | O75030 | AlphaScreen MITF homodimerization, bead proximity signal | 650,000 tested, 0.91% active; in the data active = inhibition above about 50%;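 note: 0% = vehicle wells with protein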
FBW7 activator – human FBW7 E3 ligase activation, primary screen. Q969H0. AlphaScreen FBW7–phospho-cyclin E peptide binding, activator screen. normalized activity (activation), % at 26.1 µM. 650,000 tested, 0.13% active; in the data active = normalized activity above about 1.9%;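 note: purified mutant Fbw7 with reduced substrate affinity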
MITF confirm – human MITF inhibition, confirmation; shares compounds with MITF primary; AlphaScreen MITF homodimerization, biotin/His-MITF beads; inhibition, % at 2.6 µM; 4,700 tested, 16% active; AID 1259372;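 active = inhibition above a cutoff derived from the DMSO control wells, cut at about 28% in these data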;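 note: 0% = MITF dimer wells with DMSO only; inhibitors lower the bead chemiluminescence by keeping MITF from dimerizing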
AlphaScreen intf2 – AlphaScreen optical interference, counter-screen | shares compounds with MITF primary | LysRS AlphaScreen counterscreen, signal interference, triplicate | inhibition, % at 2.6 µM | 4,700 tested, 7.6% active;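 active = inhibition above a cutoff derived from the DMSO control wells, cut at about 30% in these data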
Active calls of the source: *; . = no result given. Rows were chosen to be rich in hits. Some 3.4% of all compounds tested hit in one or more screens of this group.

SMILES	GPR151 activ	TEAD-YAP block	MITF primary	FBW7 activator	MITF confirm	AlphaScreen intf2
CC(=O)Nc1ccnn1C1CCN(Cc2cccc(OC3CCCC3)c2)CC1	-2.0	3.5	56.3*	0.4	2.7	14.8
CCCNC(=O)c1sc(N)c(C(=O)OC)c1C	0.6	-10.5	-3.1	-0.1	.	.
Cc1ccc(-c2cc(C(=O)Nc3nnc(C)s3)c3ccccc3n2)s1	1.2	6.7	64.7*	0.2	4.7	11.0
Cn1c(=O)[nH]c(=O)c2c1nc(Br)n2CCC(=O)O	0.1	0.7	10.2	-0.5	.	.
c1ccc(CN2CCCC2c2nc(-c3ccncc3)n[nH]2)nc1 (stereo not given)	0.3	-6.1	101.3*	-1.4	92.3*	100.3*
O=C(CCCn1c(=S)[nH]c2ccsc2c1=O)NCc1ccccc1	1.5	-0.2	-7.7	-0.1	.	.
Cc1ccc(C(=O)Cn2cncn2)cc1	1.9	4.5	1.9	-0.1	.	.
O=C(CCc1ccccc1)NC(=S)Nc1ccc2c(c1)C(=O)OC2	0.3	4.9	80.2*	0.1	7.0	11.0
COc1ccc(CN2CCN(Cc3ccc(Cl)cc3)CC2)cc1OC	1.1	14.1	74.1*	0.1	13.1	-0.1
CCCCn1c(CNC(=O)c2ccccc2F)nnc1SCC(=O)Nc1sc(C(=O)OCC)c(C)c1C(=O)OCC	-0.9	-2.7	-2.0	-0.2	.	.
CN1CCN(CCCNC(=O)c2cc3c(-c4ccc(Cl)cc4)nn(C)c3s2)CC1	1.6	-4.7	14.5	0.7	.	.
CCOC(=O)c1c(C)n(-c2ccccc2)c2cc(Br)c(O)c(CN3CCOCC3)c12	0.8	1.8	-0.8	-0.2	.	.
O=C(NO)c1nc[nH]c1C(=O)NO	-2.1	-1.4	98.4*	-0.2	98.9*	100.6*
Cc1ccc(N2C(=O)c3ccncc3C2=O)cc1	1.3	2.0	-7.5	-0.1	.	.
Fc1ccc(N2CCN(Cc3ccccn3)CC2)cc1	0.5	0.4	62.8*	-0.5	14.5	41.6*
CC(C(=O)OCC(=O)c1ccc(Br)cc1)N1C(=O)C2C3CCC(C3)C2C1=O (stereo not given)	-2.4	-15.9	3.9	-0.2	.	.
O=C(Nc1ccccc1C(F)(F)F)c1ccc(NC(=O)c2ccccc2C(=O)O)cc1	0.6	-33.9	55.5*	0.2	-3.0	-0.1
Cc1nc(N2CCCC2)c2cc(C)sc2n1	1.2	-9.3	-5.1	-0.1	.	.
O=C(N/C(=C\c1ccc(Cl)cc1)C(=O)N1CCCCC1)c1ccc([N+](=O)[O-])cc1	-0.2	7.3	-9.3	0.0	.	.
COc1ccc(CN2CCN(Cc3ccccn3)CC2)cc1Br	-0.3	2.6	68.5*	0.0	5.9	17.6
COc1cc(CN2CCN(Cc3ccc(OC)cc3OC)CC2)cc(OC)c1	-0.8	-2.7	70.5*	-0.5	4.7	2.6
O=C(O)c1cccc(NS(=O)(=O)c2cccc(C(=O)Nc3ccccc3)c2)c1	1.2	4.1	51.2*	0.0	12.1	-1.4
COc1ccc(CCNC(=O)CCn2c(SCC(=O)Nc3cccc(C(F)(F)F)c3)nc3ccccc3c2=O)cc1OC	1.0	4.1	56.4*	0.2	-9.4	-1.7
COc1ccc(/C=N/NC(=O)c2cc(C(C)(C)C)[nH]n2)cc1O	0.6	-3.1	0.4	0.0	.	.
O=C(c1ccccc1)c1cccn1CC(=O)N1CCCCCC1	1.0	2.5	63.4*	0.0	10.3	9.9
SMILES	GPR151 activ	TEAD-YAP block	MITF primary	FBW7 activator	MITF confirm	AlphaScreen intf2
c1cncc(CNc2ccnc(Nc3ccc(N4CCOCC4)cc3)n2)c1	-0.8	-9.4	9.8	-0.2	.	.
CC1CCN(Cc2nc3c(c(=O)n(C)c(=O)n3C)n2Cc2ccc(F)cc2)CC1	0.7	1.9	50.8*	0.2	5.9	13.2
COc1ccccc1CN1CCC(N2CC(C)OC(C)C2)CC1 (stereo not given)	0.0	9.8	51.8*	0.0	-12.5	-5.1
Cc1cc(OCCOCCN2CCCC2)ccc1C(C)C	3.6	1.6	25.3	-0.3	.	.
CCN1CCN(CCCOc2ccc3c(c2)CCC3)CC1	0.1	6.3	61.2*	0.1	4.5	4.8
CCc1ccccc1-n1c(C)c(C)n2c3c(=O)n(CCC(=O)OC)c(=O)n(C)c3nc12	-0.3	-1.8	16.2	0.1	.	.
COC(=O)c1ccc2c(c1)N(C)C(=O)/C(=C\c1ccc(OC)c(OC)c1)S2	0.5	-10.2	-8.0	-0.2	.	.

High-throughput results deposited in PubChem BioAssay by The Scripps Research Institute Molecular Screening Center.
